Dicer inh: human Dicer pre-microRNA cleavage inhibition; z-score at 25 µM; 47,000 tested, 6% active; cat-ELCCA pre-miR-21 Dicer processing, chemiluminescence; stronger effect = higher value; AID 1347074; in the data active means z-score above about 3, passing the limit was not always enough;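 further: plate controls were vehicle for no effect and no enzyme for full effect; higher signal means more uncleaved substrate so more Dicer inhibition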
* marks the source's active call; other numbers are inactive results; ! = not active in a repeat. The full list was thinned out, with hits kept by preference.

SMILES | Dicer inh
Oc1ccccc1C1=Nc2ccccc2N=C(C(F)(F)F)C1 | 2.6
O=c1c([N+](=O)[O-])c[nH]n(-c2ccccc2)c1=O | 4.4*
CCOC(=O)c1cnc2ccc(OCC)cc2c1Cl | 0.45
O=C(CCSc1nnc2ccccn12)Nc1cccc(-c2nc3ccccc3s2)c1 | 6.1*
CCCN1C(=O)C2(/C(=C(/O)c3ccccc3)C(=O)C(=O)N2CCCN(C)C)c2ccccc21 (stereo not drawn) | 4.4*
CCOC(=O)CSc1c(C)[nH]c2ccccc12 | -1.2
O=C(c1ccccc1)N(C(=O)c1ccccc1)C(=O)c1ccccc1 | 1
CCOC(=O)C(=CNc1ccc(OC)c(C(=O)OC)c1OC)C(=O)OCC | -1
COc1ccc(-c2noc(COc3ccc(C)cc3C)n2)cc1 | 0.79
Cn1c(=O)c(Sc2ccccc2)c(O)c2ccccc21 | 17
Cc1cccc(Cn2c(=O)oc3ccc(C)cc32)c1 | -0.24
CC1=C(C(=O)OC2CCCCC2)C(c2cccc(F)c2)C2=C(CC(C)(C)CC2=O)N1 (stereo not drawn) | -0.61
COc1cc(C2Nc3cc(C)c(C)cc3NC3=C2C(=O)CC(C)(C)C3)cc(Cl)c1O (stereo not drawn) | 0.29
CCn1nc(C)cc1C(=O)OCC(=O)c1ccc(Cl)cc1 | 1.4
Cc1ccccc1-n1c(=S)[nH]c2sc(-c3ccccc3)cc2c1=O | 2.5
Cc1cc(C(F)F)n2nc(C(=O)Nc3ccc(F)cc3F)nc2n1 | 2.1
CCCCOC(=O)C(C)Sc1n[nH]c(=O)[nH]c1=O (stereo not drawn) | -0.21
COC(=O)C(O)(c1ccc(NC(=O)Nc2cccc(Cl)c2)c(C)c1)C(F)(F)F (stereo not drawn) | -0.21
CCOC(=O)/C(C#N)=C\c1ccc(Cl)s1 | 0.71
CC(=O)NCCSCCNC(C)=O | -1.1
Cc1ccc(-c2csc(N=C(N)N)n2)c(C)c1 | 0.5
Oc1ccc(O)c(Sc2nnnn2-c2ccccc2)c1 | 3.2*
O=C1ON=C(c2ccccc2)/C1=C1\SC(C(=O)c2ccccc2)=NN1c1ccccc1 | 3.5*
CCc1ccc(CNc2nc3ccccc3n2C)cc1 | 3.4*
N#Cc1c(N)sc(=S)c2c1CCCC2 | -2.5
SMILES | Dicer inh
CCCCCCc1c(O)nc(SCC(=O)O)[nH]c1=O | 5.7*
CSc1sc(C)cc1C1C(C#N)=C(N)N(c2cccnc2)C2=C1C(=O)CC(c1ccccc1)C2 (stereo not drawn) | 5.8*
CSc1sc(C#N)c2c1/C(=N\O)CCC2 | 4.4*
CCCCCOc1ccc(C2C(C(=O)OC(C)C)=C(C)N=C3SCCC(=O)N32)cc1OC (stereo not drawn) | 1.3
N#C/C=C/c1ccc(Br)cc1C(F)(F)F | -0.24
CCOC(=O)c1ccc(NC(N)=S)cc1 | -0.12
CCOC(=O)c1ncn(Cc2ccccc2)c1N | 3.4*
N#C/C(=C\Nc1ccc(Cl)cn1)S(=O)(=O)c1ccccn1 | -2.1
CCOC(=O)c1c(NC(=S)N2CCN(C)CC2)sc(C)c1C | -1.9
Cc1nc(SCC(=O)c2ccccc2)[nH]c(=O)c1Oc1ccc(Cl)cc1 | 0.06
O=C(Oc1nsnc1N1CCOCC1)N1CCCCC1 | 1.5
CCOC(=O)c1c(NC(=O)COc2ccccc2)sc2c1CC(C)(C)OC2 | 1
CCOc1nc(C)ccc1-c1noc(-c2ccccc2Br)n1 | 1
CCCCS(=O)(=O)N[C@@H](Cc1ccc(OCCCCC2CCNCC2)cc1)C(=O)O | 1.6
CC(C)(C)NC(=O)NCC1CCCC1NC(=O)NC(C)(C)C (stereo not drawn) | 1.7
COC(=O)CCC(=O)N1CCc2ccccc21 | -0.08
COc1ccccc1OCCC(=O)O | 2.7
COc1cccc(C2C3=C(CC(C)(C)CC3=O)NC3=C2C(=O)c2ccccc23)c1OC (stereo not drawn) | 1.8
O=C(NCCCSc1ccccc1F)c1ccc(Cl)cc1Cl | -0.42
Cc1cccn2cc(-c3cccc(S(=O)(=O)N4CCOCC4)c3)nc12 | 0.78
CC[n+]1c(/C=C/c2ccc(N(C)C)cc2)sc2ccccc21 | 0.65
CCOc1cccc(=O)c2c(C)n(-c3ccc(C(=O)O)cc3)c(C)c12 | 10*
O=[N+]([O-])c1ccc(Sc2ccccc2)nc1Sc1ccccc1 | -1.4
COc1cc(OC)nc(/N=C/N(C)C)n1 | -0.09
Cc1ccc(-c2nc(-c3ccncc3)no2)c(Cl)c1 | 1.4
SMILES | Dicer inh
CC(O)CNc1nc2c(c(=O)n(Cc3ccc(Cl)cc3)c(=O)n2C)n1C (stereo not drawn) | -1.1
O=C(Nc1ccc(Cl)cc1)N1CCN(c2nsc3ccccc23)CC1 | 1.8
CC(=O)N1CCC(C(=O)Nc2cc(C)cc(C)c2)CC1 | 1.1
CS(=O)(=O)N(CC(=O)N1CCc2ccccc2C1)c1cccc2ccccc12 | 1.7
CN1CCN(S(=O)(=O)c2ccc3ccccc3c2)CC1 | -0.65
CSc1sc(-c2nc(-c3ccc(Cl)cc3)cs2)c(C)c1C(C)=O | 1.1
Cc1cc(C)n2nc(SCC(=O)Nc3ccc(Cl)cc3)nc2n1 | -0.13
CCCCCN(CCCOC)C(=O)C(CCC(=O)O)NC(=O)c1ccc(Cl)c(Cl)c1 (stereo not drawn) | 0.86
N#C/C(=N\O)S(=O)(=O)c1ccccc1 | -1.4
O=C1c2ccccc2-c2nc3cc(C(F)(F)F)ccc3nc21 | -1.7
O=C(CN1C(=O)NC2NC(=O)NC21)NC1CCCCC1 (stereo not drawn) | 3.2*
CCOC(=O)C1=C(C)NC2=C(C(=O)CC(c3ccc(OC)cc3)C2)C1c1ccc(OC)cc1 (stereo not drawn) | 1.3
CCOc1ccc(C2c3c(oc4ccccc4c3=O)C(=O)N2c2nnc(C)s2)cc1OC (stereo not drawn) | 0.32
N#CC(C(=O)C1CC1)=C1SCCS1 | -3.9
CC1CCc2sc3ncnc(N4CCN(CCO)CC4)c3c2C1 (stereo not drawn) | 8.7
CCOC(=O)c1cnc2c(-c3ccc(OC)c(OC)c3)cnn2c1N | 2
O=S(=O)(c1ccc(Cl)cc1)n1cnc2ccccc21 | 2.5
CCOc1ccc(C2c3c(oc4ccccc4c3=O)C(=O)N2c2ccc(C)cn2)cc1OCC (stereo not drawn) | -1.4
CCOCCOC(=O)C1=C(C)NC2=C(C(=O)CC(c3ccccc3)C2)C1c1cccc2ccccc12 (stereo not drawn) | 5.2*
Cc1cc(C)c(C#N)c(SCc2ccc(F)cc2)n1 | 1.7
CC(=O)OC[C@H]1O[C@@H](Sc2ccccc2)[C@H](OC(C)=O)[C@@H](OC(C)=O)[C@@H]1OC(C)=O | 0.23
CCc1ccnc(NS(=O)(=O)c2ccc(C)cc2)c1 | 0.38
COC(=O)c1ccc(C2Nc3ccc(C)cc3-c3cc(C)nn32)cc1 (stereo not drawn) | -0.59
Cn1cnc(S(=O)(=O)Nc2ccc(N3CCCCC3)cc2)c1 | -1.5
CCCOC(=O)C1=C(C)NC2=C(C(=O)CC(c3cccs3)C2)C1c1ccc2c(c1)OCO2 (stereo not drawn) | 1.2
SMILES | Dicer inh
Brc1ccc(CSc2nc3ccccc3[nH]2)cc1 | 2.3
O=C(NNC(=S)NCCc1ccccc1)c1ccncc1 | -0.08
O=C(c1cnn2c1NC(c1ccc(Br)cc1)CC2C(F)(F)F)N1CCOCC1 (stereo not drawn) | 4.2*
CCOc1ccc(/C(O)=C2\C(=O)C(=O)N(c3nccs3)C2c2ccc(OC)c(OC)c2)cc1 (stereo not drawn) | 3.6*
O=C(c1nn2c(c1Cl)NC(c1cccs1)CC2C(F)(F)F)N1CCCC1 (stereo not drawn) | 2
CC(=O)Oc1ccc2c(C)cc(=O)oc2c1 | -0.41
COc1ccc(-n2cnc3ccccc3c2=O)cc1 | 0.4
Clc1ccc(-c2nc3cc(CN4CCCCC4)ccc3o2)cc1 | 4.3*
CCCCOC(=O)C1=C(C)NC2=C(C(=O)CCC2)C1c1cc(Br)c(O)c(OCC)c1 (stereo not drawn) | 3.2*
